Test results as given in PubChem BioAssay AID2284085 (EPA ToxCast).
Active and inactive are the calls of the source. The calls were made as follows: active = hit-call score of the fitted dose curve at least 0.9, where 1 is the maximum; inactive = score below 0.9.

Target: human Fms (CSFR) (CSF1R) Receptor Tyrosine Kinase, CSF1R (gene 1436) (UniProt P07333)
Assay: ERF_FR_ENZ_hCSF1R: Eurofins (ERF) Enzymatic Radiometric [Km ATP] KinaseProfiler LeadHunter Assay for human Fms (CSFR) (CSF1R) Receptor Tyrosine Kinase
Method: ERF_FR_ENZ_hCSF1R is a biochemical, single-readout assay that uses extracted gene-proteins in a cell-free assay. Measurements were taken 0.25 hour after chemical dosing in a 96-well plate. See Fms (CSFR) Human RTK Kinase Enzymatic LANCE Assay [Km ATP], Cerep.ERF_FR_ENZ_hCSF1R is an assay component calculated from the ERF_FR_ENZ_hCSF1R assay. It is designed to measure enzyme activity using a type of enzyme reporter as detected by fluorescence intensity with LANCE technology.Data from the assay component ERF_FR_ENZ_hCSF1R was analyzed at the assay endpoint, ERF_FR_ENZ_hCSF1R, in the positive analysis fitting direction relative to DMSO as the negative control and baseline of activity. Using a type of enzyme reporter, loss-of-signal activity can be used to understand changes in enzymatic activity as they relate to gene CSF1R. To generalize the intended target to other relatable targets, this assay endpoint is annotated to the kinase intended target family, where the subfamily is receptor tyrosine kinase.
Fms (h) is incubated with 8 mM MOPS pH 7.0, 0.2 mM EDTA, 250 uM […], 10 mM MgAcetate and [g- 33P]-ATP (specific activity and concentration as required). The reaction is initiated by the addition of the Mg/ATP mix. After incubation for 40 minutes at room temperature, the reaction is stopped by the addition of phosphoric acid to a concentration of 0.5%. […]

Sequence of human Fms (CSFR) (CSF1R) Receptor Tyrosine Kinase, CSF1R (gene 1436) (P07333 whole entry, looked up): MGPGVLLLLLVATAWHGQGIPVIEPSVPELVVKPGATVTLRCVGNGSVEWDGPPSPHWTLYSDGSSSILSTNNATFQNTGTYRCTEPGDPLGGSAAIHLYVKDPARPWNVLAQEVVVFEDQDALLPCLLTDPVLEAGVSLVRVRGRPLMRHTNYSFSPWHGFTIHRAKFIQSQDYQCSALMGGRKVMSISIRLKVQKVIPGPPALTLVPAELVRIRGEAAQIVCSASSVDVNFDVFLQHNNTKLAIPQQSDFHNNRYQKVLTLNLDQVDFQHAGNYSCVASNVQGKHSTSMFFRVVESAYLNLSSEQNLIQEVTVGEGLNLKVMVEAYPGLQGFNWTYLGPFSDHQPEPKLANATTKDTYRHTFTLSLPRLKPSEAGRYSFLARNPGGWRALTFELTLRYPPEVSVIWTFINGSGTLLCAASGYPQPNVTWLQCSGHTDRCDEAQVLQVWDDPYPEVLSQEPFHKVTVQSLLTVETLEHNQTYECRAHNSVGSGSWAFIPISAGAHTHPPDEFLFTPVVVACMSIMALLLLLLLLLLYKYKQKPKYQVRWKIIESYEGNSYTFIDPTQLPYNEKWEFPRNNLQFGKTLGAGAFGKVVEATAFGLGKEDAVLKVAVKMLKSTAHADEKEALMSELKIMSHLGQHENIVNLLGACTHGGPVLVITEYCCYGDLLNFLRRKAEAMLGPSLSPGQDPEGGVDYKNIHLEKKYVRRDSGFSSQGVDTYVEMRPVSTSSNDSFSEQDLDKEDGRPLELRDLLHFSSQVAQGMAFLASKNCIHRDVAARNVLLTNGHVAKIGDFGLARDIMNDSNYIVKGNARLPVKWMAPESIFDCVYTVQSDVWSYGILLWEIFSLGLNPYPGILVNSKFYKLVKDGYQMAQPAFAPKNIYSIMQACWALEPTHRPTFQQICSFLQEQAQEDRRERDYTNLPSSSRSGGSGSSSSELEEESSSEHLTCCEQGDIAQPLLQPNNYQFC

Row | Compound | outcome
1 | O=C(/C=C/c1ccc(O)cc1)CC(=O)/C=C/c1ccc(O)cc1 | inactive
